Data reported in publication PMC4552634, “A New Set of Chemical Starting Points with Plasmodium falciparum Transmission-Blocking Potential for Antimalarial Drug Discovery” (PLoS ONE, 2015).
In all, about 13,000 compounds went through this assay and about 3,200 (25%) showed an effect of 50% or more. Some of the results follow.

tested on: P. falciparum stage V gametocytes; set-up: BacTiter-Glo ATP luminescence viability of purified stage V gametocytes in 384-well plates, per cent inhibition versus DMSO; conditions: 48 h, 5 µM; inhibitor

Row | SMILES | % Inhibition
1 | COc1ccc(Cl)cc1N1CCN(CCCNC(=O)c2ccc(-c3nc4cc(Cl)c(F)cc4[nH]3)cc2)CC1 [TCMDC-140094] | 66.12%
2 | Cc1ccc2nc(C)cc(NN=Cc3ccccc3Cl)c2c1 [TCMDC-142062] | -47.12%
3 | COCCNCC(O)Cn1c2ccc(Cl)cc2c2cc(Cl)ccc21 (stereo not shown) [TCMDC-123535] | 54.28%
4 | CC[C@H]1CN2CC[C@H]1C[C@H]2[C@H](O)c1cc(-c2ccccc2C(F)(F)F)nc2ccc(OC)cc12 [TCMDC-141198] | -3.019%
5 | O=C(/C=C/c1ccc2ccccc2c1)NC1CCC(CN2CCC(c3c[nH]c4ccccc34)CC2)CC1 (stereo not drawn) [TCMDC-139707] | 26.41%
6 | COc1cc2nc(Nc3ccc(Oc4ccccc4)cc3)nc(Nc3ccc(Oc4ccccc4)cc3)c2cc1OC [TCMDC-138238] | -17.62%
7 | Cc1cc(N[C@@H](CC(C)C)C(=O)Nc2ccccc2)nc(Nc2ccccc2)n1 [TCMDC-134743] | -20.12%
8 | O=C(Nc1ccc(F)cc1)N1CCCN(c2ccnc3cc(Cl)ccc23)CC1 [TCMDC-133584] | -23.79%
9 | O=C(C=Cc1ccc(Cl)c(Cl)c1)NCCCCCN1CCC(CCCNC(=O)c2ccc3c(c2)OCO3)CC1 [TCMDC-139574] | 21.18%
10 | Cc1cc(C(F)(F)F)n2nc(C3CCN(Cc4cc(C)c(O)c(C)c4)C3)cc2n1 (stereo not drawn) [TCMDC-124827] | 92.15%
11 | CCNc1cc(C(=O)N[C@@H](Cc2ccccc2)[C@H](O)CNC(CC)c2cccc(Cl)c2)cc(N2CCCCS2(=O)=O)c1 (stereo partly shown) [TCMDC-135221] | 3.057%
12 | Cc1ccc(N2C(N)=NC(N)=NC2c2ccccc2)cc1 (stereo not shown) [TCMDC-123675] | 47.57%
13 | O=C(O)C(F)(F)F.OCC1CCN(Cc2ccc(-c3ccc(-c4nc5cc(F)ccc5[nH]4)cc3)cc2)CC1 [TCMDC-133125] | 29.73%
14 | CN(Cc1cccc(F)c1)C1CCN(c2cc(NC(=O)c3cccc(F)c3)ccn2)CC1 [TCMDC-135015] | -7.193%
15 | CCN1CCN(CCCNc2c3ccc(Cl)cc3nc3ccc(OC)cc23)CC1 [TCMDC-137586] | 86.55%
16 | CC(C)C1C(=O)N(S(C)(=O)=O)C2CCN(C(=O)c3ccc(CN4CCCCC4)c([N+](=O)[O-])c3)C12 (stereo not drawn) [TCMDC-138195] | 96.13%
17 | CC(=O)N(C)/N=C/[C@H](CCc1ccccc1)NC(=O)[C@H](CC(C)C)NC(=O)c1cccc(OCCN2CCOCC2)c1 [TCMDC-135821] | 14.53%
18 | Brc1ccc(Nc2nc(NCc3ccccc3)c3ccccc3n2)cc1 [TCMDC-124574] | 42.06%
19 | CCCCCCCCNCc1c(O)ccc2ccccc12 [TCMDC-137606] | 26.15%
20 | COc1ccc(-c2ccc([N+](=O)[O-])cc2C(=O)NCC(C)Oc2ccc(C(F)(F)F)cc2)cc1 (stereo not shown) [TCMDC-132304] | 94.55%
21 | CCCCNC(=O)[C@@H]1CCCN1C(=O)c1ccc(O)c(-c2ccc(Cl)c(Cl)c2)c1 [TCMDC-140837] | 7.64%
22 | Cc1cccc2[nH]c(-c3ccc(-c4cccc(NC(=O)NCc5ccc(F)cc5)c4)cc3)nc12 [TCMDC-133303] | -66.9%

Row | SMILES | % Inhibition
23 | Cc1cc(Cl)ccc1OC(C)C(=O)N1CCc2ccccc21 (stereo not shown) [TCMDC-123620] | -14.46%
24 | CC(=O)Nc1nc(C(=O)Nc2cccc(-c3ccc(-c4nc5ccc(F)cc5[nH]4)cc3)c2)cs1 [TCMDC-137126] | 7.232%
25 | N=C(N)c1ccc(C(=O)Nc2cccc(C(=N)N)c2)cc1 [TCMDC-137804] | 7.039%
26 | CCS(=O)(=O)c1ccc(OC)c(Nc2nccc(-c3c(-c4cccc(NC(=O)c5c(F)cccc5F)c4)nn4ncccc34)n2)c1 [TCMDC-135682] | 81.78%
27 | O=C(O)C1Cc2c([nH]c3ccccc23)C(c2ccc(Cl)cc2Cl)N1 (stereo not shown) [TCMDC-125815] | 25.42%
28 | Cc1cc(N[C@@H](CC(C)C)C(=O)NCCOc2ccccc2)nc(NCCOc2ccccc2)n1 [TCMDC-134761] | 40.02%
29 | O=S(=O)(Nc1cc2c(cc1O)CCN(C1CCC1)CC2)c1ccc(-c2ccc(F)cc2)cc1 [TCMDC-136084] | -82.22%
30 | O=C(Nc1ccc(C(F)(F)F)cc1)c1cc(Br)cnc1NCCCn1ccnc1 [TCMDC-136699] | 4.282%
31 | Cc1nnc2sc(-c3cccc(NC(=O)c4ccc(N5CCCCC5)c([N+](=O)[O-])c4)c3)nn12 [TCMDC-125211] | 2.608%
32 | COc1ccc(NC(=O)/C=C/c2ccc(-c3ccc(-c4noc(C)n4)cc3)cc2)cc1OCCN(C)C [TCMDC-138985] | 62.93%
33 | N#Cc1ccc(N[C@@H](CC2CCCCC2)C(=O)N[C@@H]2CCCc3ccccc32)c2ccccc12 [TCMDC-136633] | 13.98%
34 | Cc1cc(N[C@@H](Cc2ccccc2)C(=O)Nc2ccccc2)nc(NCCc2cccs2)n1 [TCMDC-134814] | 131.2%
35 | CC(C)CN1CCN(CCNc2c3ccccc3nc3ccccc23)CC1 [TCMDC-138008] | 92.54%
36 | CC(=O)c1ccc2nc[nH]c(=O)c2c1 [TCMDC-138172] | 115.1%
37 | Cc1cnc(C(=O)Nc2cccc(-c3ccc(-c4nc5cc(C(F)(F)F)ccc5[nH]4)s3)c2)cn1 [TCMDC-137028] | 12.51%
38 | COc1ccc(/N=[N+](\[O-])c2ccccc2/[N+]([O-])=N/c2ccc(OC)cc2)cc1 [TCMDC-131243] | -4.101%
39 | CCN(CC)CCn1c(=N)n(CC(O)c2ccc(Cl)c(Cl)c2)c2ccccc21 (stereo not shown) [TCMDC-124062] | 86.67%
40 | COc1nc(NCC(C)C)nc(Oc2ccc(=O)n(Cc3ccccc3)n2)n1 [TCMDC-124913] | 48.86%
41 | CCNc1cc(C(=O)N[C@@H](Cc2ccccc2)[C@H](O)CNC2CCC(C(C)(C)C)CC2)cc(N2CCCC2=O)c1 (stereo partly drawn) [TCMDC-138903] | 47.86%
42 | N#Cc1ccc2c(c1)CCN(CCC1CCC(NC(=O)/C=C/c3cccc4cc[nH]c34)CC1)CC2 (stereo not drawn) [TCMDC-139671] | -14.99%
43 | OC(CNC1CCCCC1)Cn1c2ccccc2c2ccccc21 (stereo not shown) [TCMDC-124168] | 90.81%
44 | Cc1cccc(C(=O)N2CCN(Cc3cccc(NC(=O)c4cccs4)c3)CC2)c1 [TCMDC-136328] | 7.958%

Row | SMILES | % Inhibition
45 | COc1cc(NC(=O)c2sc(-c3ccc(Cl)cc3)cc2NC(=O)c2cccnc2)ccc1OCCN1CCCC1 [TCMDC-135397] | 125.5%
46 | CCCCC1(NC(=O)[C@H](CC(C)C)Nc2ccc(C#N)c3ccccc23)CCCCC1 [TCMDC-136624] | -52.31%
47 | O=C(Cc1cn(-c2ccccc2)nc1-c1ccc(Cl)cc1)Nc1nccs1 [TCMDC-124872] | -9.075%
48 | COc1cccc(C(=O)OC2=C3CCC(=O)C3(C)CCC2=O)c1 (stereo not shown) [TCMDC-131633] | 39.81%
49 | O=C(NCCCN1CCC(Cc2ccccc2)CC1)c1cc2c(Cl)nc3ccccc3c2s1 [TCMDC-125440] | -22.49%
50 | CC(CN1CCN(C)CC1)C(=O)Nc1ccc(-c2ccc(-c3nc4ccccc4[nH]3)cc2)cc1 (stereo not shown) [TCMDC-137148] | 72.16%
51 | N#Cc1ccc2[nH]cc(CN3CCC4(CC3)CN(CCNCc3ccccc3)C(=O)CO4)c2c1 [TCMDC-136734] | -19.1%
52 | Cc1nnc(-c2ccc3ccccc3c2)c2cn(-c3cccc([N+](=O)[O-])c3)nc12 [TCMDC-138592] | 4.043%
53 | CCn1c(-c2nonc2N)nc2cnc(Oc3cccc(NC(=O)c4ccc(OCCN(C(C)C)C(C)C)cc4)c3)cc21 [TCMDC-135777] | -15.21%
54 | CN(C)C(CNc1ncnc2cc(Cl)ccc12)Cc1ccccc1 (stereo not shown) [TCMDC-124600] | -0.01557%
55 | CCCc1cc2c3c(N)nc(N)nc3ccc2n1C(CC)CC [TCMDC-137312] | 13.64%
56 | CCCC1N=C(N)N=C(N)N1c1ccc(Cl)cc1 (stereo not shown) [TCMDC-131296] | -9.139%
57 | CCCC(C)Nc1nc(C)cc(N[C@@H](Cc2ccccc2)C(=O)NCCc2ccccc2)n1 (stereo partly shown) [TCMDC-134766] | 6.892%
58 | CCCCCCCc1cc(=O)c2ccccc2[nH]1 [TCMDC-132026] | 46.19%
59 | O=C(c1ccco1)N1CCN(c2ccc([N+](=O)[O-])c(NC3CC3)c2)CC1 [TCMDC-125397] | 97.95%
60 | Cc1cccc2nc(-c3ccc(-c4ccc(CN5CCC(CO)CC5)cc4)s3)[nH]c12.O=C(O)C(F)(F)F [TCMDC-133128] | -12.48%
61 | Nc1cccc(CNCc2cccc(-c3cccc(-c4nc5ccccc5[nH]4)c3)c2)c1 [TCMDC-132942] | -10.95%
62 | Nc1nc2ccc(S(=O)(=O)Nc3ccc(C(=O)N[C@@H](CCC(=O)O)C(=O)O)c(F)c3)cc2c(=O)[nH]1 [TCMDC-137540] | 7.521%
63 | O=C(NCc1ccc(Cl)c(Cl)c1)c1ccc(-c2nc3ccc(Cl)cc3[nH]2)cc1 [TCMDC-140441] | 19.73%
64 | COc1cc(Nc2ccc3cc(S(=O)(=O)N4CCCCC4C)ccc3n2)cc(OC)c1OC (stereo not drawn) [TCMDC-125163] | -47.67%
